In PubChem BioAssay (NCATS):
Several values for one entry are separate records, joined by “and”; a condition that tells them apart may be missing. Equal entries are not always repeated. Inconclusive results are not listed. Some compounds were tested as several samples or in several runs, with calls that do not always agree. Activity calls are given as the source filed them. Calls come from the whole dose curve; as a rule, active = well fitted curve in the direction sought with a large enough effect; inconclusive = small, poorly fitted or top-dose-only effect, or another doubt; inactive = no such curve, though single readings can be large; an effect the other way counts as inactive or inconclusive.

Assays:
TAB109 = assay: qHTS profiling for inhibitors of Plasmodium falciparum proliferation (AID 504749); note: nearly all actives have a fitted effect of over 60% in size; settings: P. falciparum in erythrocytes, SYBR Green DNA, 72 h; series mostly up to 28.7 µM
Method in brief: (§1)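 Each compound contacts P. falciparum-infected red blood cells for 72 h at 37 C; lysis buffer (Tris, EDTA, saponin, Triton X, SYBR Green I) is added and fluorescence measured next morning; values normalized to controls.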

TAB113 = assay: as above; settings: P. falciparum in erythrocytes, SYBR Green DNA, 72 h; series mostly up to 28.7 µM
Method in brief: as §1

TAB165 = assay: as above; settings: P. falciparum in erythrocytes, SYBR Green DNA, 72 h; series mostly up to 28.7 µM
Method in brief: as §1

CRL-7250 = normal cell line; assay: Cytotoxic Profiling of Annotated Libraries Using Quantitative High-Throughput Screening (AID 1296008); settings: Five cell lines viability, CellTiter-Glo ATP luminescence, 48-72 h; max response: hits give low values; note: nearly all actives have a fitted effect of over 60% in size; for max response: % is set by controls: 0 for no effect and ±100 for the full control effect
Method in brief: (§2)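 Cells exposed to compounds for 48 or 72 hr at 37 degrees Celsius. Viability read as ATP-coupled luminescence with CellTiter-Glo after 10 min at room temperature.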

HEK293 = assay: as above; settings: Five cell lines viability, CellTiter-Glo ATP luminescence, 48-72 h; max response: hits give low values
Method in brief: as §2

HaCat [1] = assay: as above; settings: Five cell lines viability, CellTiter-Glo ATP luminescence, 48-72 h; max response: hits give low values
Method in brief: as §2

KB-3-1 = assay: as above; settings: Five cell lines viability, CellTiter-Glo ATP luminescence, 48-72 h; max response: hits give low values
Method in brief: as §2

NIH3T3 [2] = assay: as above; settings: Five cell lines viability, CellTiter-Glo ATP luminescence, 48-72 h; max response: hits give low values
Method in brief: as §2

MCC-13 = assay: qHTS assay to identify novel small-molecules to repurpose for Merkel cell carcinoma treatment (AID 1296009); settings: MCC and control cell lines, CellTiter-Glo viability, 72 h; series mostly up to 46 µM; note: nearly all actives have a fitted effect of over 60% in size
Method in brief: (§3)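 Dose-response viability screen; 72 hr exposure at 37 degree celsius; CellTiter-Glo added, 10 min room temperature, luminescence read; RLUs scaled between no-cell and DMSO wells.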

MCC-26 = assay: as above; settings: MCC and control cell lines, CellTiter-Glo viability, 72 h; series mostly up to 46 µM
Method in brief: as §3

MKL-1 = assay: as above; settings: MCC and control cell lines, CellTiter-Glo viability, 72 h; series mostly up to 46 µM
Method in brief: as §3

MKL-2 = assay: as above; settings: MCC and control cell lines, CellTiter-Glo viability, 72 h; series mostly up to 46 µM
Method in brief: as §3

UISO = assay: as above; settings: MCC and control cell lines, CellTiter-Glo viability, 72 h; series mostly up to 46 µM
Method in brief: as §3

WaGa = assay: as above; settings: MCC and control cell lines, CellTiter-Glo viability, 72 h; series mostly up to 46 µM
Method in brief: as §3

W2 = assay: qHTS profiling for inhibitors of Plasmodium falciparum proliferation (AID 504749); note: nearly all actives have a fitted effect of over 60% in size; settings: P. falciparum in erythrocytes, SYBR Green DNA, 72 h; series mostly up to 28.7 µM
Method in brief: as §1

HEK293T = assay: qHTS assay to identify novel small-molecules to repurpose for Merkel cell carcinoma treatment (AID 1296009); settings: MCC and control cell lines, CellTiter-Glo viability, 72 h; at 44.8 µM (top of the series) unless noted; note: nearly all actives have a fitted effect of over 60% in size
Method in brief: as §3

NIH3T3 [3] = assay: as above; settings: MCC and control cell lines, CellTiter-Glo viability, 72 h; at 44.8 µM (top of the series) unless noted
Method in brief: as §3

C33A = assay: Primary qHTS to identify gynecologic anti-cancer compounds using libraries of approved drugs and bioactive compounds (AID 1345084); settings: Gynecologic cancer cell panel viability, ATPlite luminescence, 48 h; series mostly up to 57.5 µM; note: nearly all actives have a fitted effect of over 55% in size
Method in brief: (§4)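 Measured: luminescence after ATPlite addition (15 min, RT). Exposure: 48 h, 37 C, 5% CO2.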

HACAT [4] = assay: qHTS assay to identify novel small-molecules to repurpose for Merkel cell carcinoma treatment (AID 1296009); settings: MCC and control cell lines, CellTiter-Glo viability, 72 h; at 44.8 µM (top of the series) unless noted; note: nearly all actives have a fitted effect of over 60% in size
Method in brief: as §3

CAOV3 = assay: Primary qHTS to identify gynecologic anti-cancer compounds using libraries of approved drugs and bioactive compounds (AID 1345084); settings: Gynecologic cancer cell panel viability, ATPlite luminescence, 48 h; series mostly up to 57.5 µM; note: nearly all actives have a fitted effect of over 55% in size
Method in brief: as §4
Potency is the fitted concentration of half-maximal effect.

Cc1nc2n(c(=O)c1CCN1CCC(c3noc4cc(F)ccc34)CC1)CCCC2
inactive: Potency (TAB109) | Potency (TAB113) | Potency (TAB165) | max response (CRL-7250) 0.174% | max response (HEK293) -10.6% | max response (HaCat [1]) 2.05% and 3.62% | max response (KB-3-1) 0.624% and -4.98% | max response (NIH3T3 [2]) -4.59% and 2.76% | Potency (MCC-13) | Potency (MCC-26) | Potency (MKL-1) | Potency (MKL-2) | Potency (UISO) | Potency (WaGa)

C[C@]12CCC(=O)C=C1CC[C@@H]1[C@H]2[C@@H](O)C[C@@]2(C)[C@H]1CC[C@]2(O)C(=O)CO
inactive: Potency (TAB109) | Potency (TAB113) | Potency (TAB165) | Potency (W2) | max response (CRL-7250) -1.54% | outcome (HEK293) | max response (HaCat [1]) -4.53% | outcome (NIH3T3 [2]) | outcome (HEK293T) | Potency (MCC-13) | Potency (MCC-26) | Potency (MKL-1) | Potency (MKL-2) | outcome (NIH3T3 [3]) | Potency (UISO) | Potency (WaGa)

COc1cc2c(N3CCN(C(=O)Nc4ccc(OC(C)C)cc4)CC3)ncnc2cc1OCCCN1CCCCC1
inactive: max response (CRL-7250) -25.9% and -20.4% | max response (HaCat [1]) 3.85% and 0.506% | max response (KB-3-1) -30.9% and -5.38% | max response (NIH3T3 [2]) -26.1% | Potency (MCC-13) | Potency (MCC-26) | Potency (MKL-1) | Potency (MKL-2) | Potency (UISO) | Potency (WaGa) | Potency (C33A)
active: Potency (HEK293) 18.7 µM

O=c1oc2cc(O)ccc2s1
inactive: Potency (TAB109) | Potency (TAB113) | Potency (TAB165) | max response (CRL-7250) 4.4% | max response (HEK293) -4.04% | outcome (HaCat [1]) | max response (KB-3-1) -11.2% and -4.56% | max response (NIH3T3 [2]) -4.48% | outcome (HACAT [4]) | Potency (MCC-13) | Potency (MCC-26) | Potency (MKL-1) | Potency (MKL-2) | Potency (UISO) | Potency (WaGa)

O=P(O)(O)C(O)(Cn1ccnc1)P(=O)(O)O
inactive: Potency (TAB109) | Potency (TAB113) | Potency (TAB165) | Potency (W2) | outcome (CRL-7250) | max response (HEK293) -11% | outcome (HaCat [1]) | max response (KB-3-1) -1.09% and 1.16% | max response (NIH3T3 [2]) -2.33% | outcome (HACAT [4]) inactive [at 17.4 µM] | Potency (MCC-13) | Potency (MCC-26) | Potency (MKL-1) | Potency (MKL-2) | Potency (UISO) | Potency (WaGa)

CC(C)[N+]1(C)[C@@H]2CC[C@H]1CC(OC(=O)C(CO)c1ccccc1)C2 (some centres not stated)
active: Potency (WaGa) 18.7 µM
inactive: max response (CRL-7250) 2.83% | max response (HEK293) -4.08% | outcome (HaCat [1]) | max response (KB-3-1) 9.75% and 15.3% | outcome (NIH3T3 [2]) | outcome (HACAT [4]) | Potency (MCC-13) | Potency (MCC-26) | Potency (MKL-1) | outcome (NIH3T3 [3]) | Potency (UISO)

Cc1nc(Nc2ncc(C(=O)Nc3c(C)cccc3Cl)s2)cc(N2CCN(CCO)CC2)n1
inactive: Potency (TAB109) | Potency (TAB113) | max response (NIH3T3 [2]) -106% | Potency (MKL-1) | Potency (MKL-2) | Potency (WaGa) | Potency (C33A)
active: Potency (TAB165) 12.6 µM | Potency (CRL-7250) 83.3 nM and 66.8 nM and 259 nM | Potency (HEK293) 23.7 µM | Potency (HaCat [1]) 0.944 µM | Potency (NIH3T3 [2]) 59.6 nM and 73.1 nM | Potency (MCC-13) 0.168 µM | Potency (CAOV3) 8.91 µM

CC1(C)C(=O)N(CCN2CCC(C(=O)c3ccc(F)cc3)CC2)c2ccccc21
inactive: max response (CRL-7250) 0.499% | outcome (HEK293) | max response (HaCat [1]) -16.9% | max response (KB-3-1) 2.39% | max response (NIH3T3 [2]) -5.82% | outcome (HEK293T) | Potency (MCC-13) | Potency (MCC-26) | Potency (MKL-1) | Potency (MKL-2) | Potency (UISO) | Potency (WaGa)

NS(=O)(=O)c1cc(C(=O)O)c(NCc2ccco2)cc1Cl
inactive: max response (CRL-7250) -5.7% and -6.17% | max response (HEK293) 1.46% and -13.3% | max response (HaCat [1]) -0.435% and 2.7% | max response (KB-3-1) -9.49% and -2.22% | max response (NIH3T3 [2]) -5.6% and -3.32% | Potency (MCC-13) | Potency (MCC-26) | Potency (MKL-1) | Potency (MKL-2) | Potency (UISO) | Potency (WaGa) | Potency (C33A) | Potency (CAOV3)

O=C(CCc1ccc(O)cc1)c1c(O)cc(O)cc1O
inactive: outcome (CRL-7250) | max response (HEK293) 0.264% | outcome (HaCat [1]) | outcome (NIH3T3 [2]) | outcome (HACAT [4]) | Potency (MCC-13) | Potency (MCC-26) | outcome (NIH3T3 [3])
active: Potency (MKL-1) 9.35 µM | Potency (MKL-2) 4.69 µM | Potency (WaGa) 5.9 µM

O=C(CS(=O)Cc1ccco1)NCC=CCOc1cc(CN2CCCCC2)ccn1 (configuration not stated)
inactive: Potency (TAB113) | Potency (TAB165) | Potency (W2) | outcome (CRL-7250) | max response (HEK293) -11.3% | max response (HaCat [1]) 0.787% | max response (KB-3-1) 2.68% | outcome (NIH3T3 [2]) | Potency (MCC-13) | Potency (MCC-26) | Potency (MKL-1) | Potency (MKL-2) | outcome (NIH3T3 [3]) | Potency (UISO) | Potency (WaGa)

CC(C)c1ccc2c(c1)c(SC(C)(C)C)c(CC(C)(C)C(=O)O)n2Cc1ccc(Cl)cc1
inactive: max response (CRL-7250) -29.4% | max response (HEK293) -2.03% | max response (HaCat [1]) -20.8% | max response (KB-3-1) -8.99% | outcome (NIH3T3 [2]) | Potency (MCC-13) | Potency (MCC-26) | Potency (MKL-1) | Potency (MKL-2) | outcome (NIH3T3 [3]) | Potency (UISO) | Potency (WaGa)

Nc1cccc2c1CN(C1CCC(=O)NC1=O)C2=O (configuration not stated)
inactive: Potency (TAB109) | Potency (TAB113) | Potency (TAB165) | Potency (W2) | max response (CRL-7250) -16.9% and -19.4% | max response (HEK293) 2.44% and -8.05% | max response (HaCat [1]) -19.3% and -22.9% | max response (KB-3-1) 2.15% and 5.39% | max response (NIH3T3 [2]) 1.1% and -1.07% | Potency (MCC-13) | Potency (MCC-26) | Potency (MKL-1) | Potency (MKL-2) | Potency (UISO) | Potency (C33A)

Oc1ccc2ccccc2c1SSc1c(O)ccc2ccccc12
active: Potency (MKL-2) 20.9 µM
inactive: max response (CRL-7250) -5.27% | max response (HEK293) -1.68% | outcome (HaCat [1]) inactive; activator | max response (KB-3-1) 9.23% | outcome (NIH3T3 [2]) | outcome (HACAT [4]) inactive; activator | Potency (MCC-13) | Potency (MCC-26) | outcome (NIH3T3 [3])

CCOC(=O)C1=C[C@@H](OC(CC)CC)[C@H](NC(C)=O)[C@@H](N)C1
inactive: max response (CRL-7250) 0.667% | max response (HEK293) -4.58% | max response (HaCat [1]) 1.74% | max response (KB-3-1) 14.9% and 5.96% | outcome (NIH3T3 [2]) | Potency (MCC-13) | Potency (MCC-26) | Potency (MKL-1) | Potency (MKL-2) | outcome (NIH3T3 [3]) | Potency (UISO) | Potency (WaGa)

COc1c(O)cc2c(c1O)[C@@H]1O[C@H](CO)[C@@H](O)[C@H](O)[C@H]1OC2=O
inactive: outcome (CRL-7250) | outcome (HEK293) | max response (HaCat [1]) -11.1% and -23.6% | max response (KB-3-1) 6.75% and -4.18% and 5.95% | max response (NIH3T3 [2]) -9.83% and 0.115% | outcome (HEK293T) | Potency (MCC-13) | Potency (MCC-26) | Potency (MKL-1) | Potency (MKL-2) | Potency (UISO) | Potency (WaGa) | Potency (CAOV3)
